Source: PubChem BioAssay
Compounds with a hit are over-represented: about 12% of the library has one in this group of screens.
JMJD2A Tudor inh: qHTS Assay for Inhibitors of JMJD2A-Tudor Domain; hit rate 4.4% among 390,000; Potency, µM (highest dose often 114 µM), without a hit: at the highest dose activity change, negative = inhibition, actives largely listed as inhibitors; AID 504339, 2011; Lysine-specific demethylase 4A (Homo sapiens), O75164; AlphaScreen JMJD2A-Tudor / H3K4me3 peptide binding; note: potency is the fitted concentration of half-maximal effect; % is set by controls: 0 for no effect and ±100 for the full control effect; nearly all actives have a fitted effect of over 50% in size
PLK1 PBD inh: qHTS for Inhibitors of PLK1-PDB (polo-like kinase 1 - polo-box domain): Primary Screen | Plk1 PBD binding of FITC phosphopeptide, fluorescence polarization | hit rate 2.8% among 360,000 | Serine/threonine-protein kinase PLK1 (Homo sapiens), P53350 | Potency, µM, inactives show max response, negative = inhibition, hits mostly inhibitors; note: potency is the fitted concentration of half-maximal effect; series mostly up to about 57 µM; % is set by controls: 0 for no effect and ±100 for the full control effect; nearly all actives have a fitted effect of over 65% in size
PI5P4Ka inh: qHTS for Inhibitors of phosphatidylinositol 5-phosphate 4-kinase (PI5P4K); PI5P4Kalpha enzyme, ADP-Glo luminescence, 60 min; stronger effect = lower value; max response, %; hit rate 1.2% among 330,000; active = max response of -50% or lower; inconclusive = between -30% and -50%; inactive = -30% or higher; note: value at the top dose of about 77 µM; % is set by controls: 0 for no effect and ±100 for the full control effect
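Reactions run in 0.038 M HEPES pH 7.4, 0.28 mM EGTA, 0.1% CHAPS and 5% DMSO, with PI5P4Kalpha, substrate, compound and 5 microM ATP final, one hour at room temperature. Readout is ADP-Glo luminescence.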
BAZ2B block: qHTS Assay for Inhibitors of BAZ2B; Bromodomain adjacent to zinc finger domain protein 2B (Homo sapiens), Q9UIF8; AlphaScreen BAZ2B-H3K14Ac peptide displacement; Potency, µM (doses to about 114 µM), for inactives: top-dose activity change, negative = inhibition, usual class: inhibitors; hit rate 4.4% among 360,000; AID 504333, 2011; note: potency is the fitted concentration of half-maximal effect; % is set by controls: 0 for no effect and ±100 for the full control effect; nearly all actives have a fitted effect of over 60% in size
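BAZ2B 50 nM plus b-H3(5-23)K14Ac 50 nM, PBS pH 7.4/0.01% Tween-20, 30 min RT; compound added (max 110 uM), 30 min RT; streptavidin donor/Ni-chelate acceptor beads 10 ug/mL final, 20 min dark; AlphaScreen read.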
G9a inh: qHTS Assay for Inhibitors of Histone Lysine Methyltransferase G9a. Histone-lysine N-methyltransferase EHMT2 (Homo sapiens), Q96KQ7. G9a H3K9 monomethylation, AlphaScreen, 2 h. Potency, µM (doses to about 102 µM), for the others: at the highest dose activity, negative = inhibition, most hits filed as inhibitors. hit rate 8.8% among 350,000. AID 504332, 2011; note: potency is the fitted concentration of half-maximal effect; % is set by controls: 0 for no effect and ±100 for the full control effect; nearly all actives have a fitted effect of over 75% in size
Target sequence (Q96KQ7 913-1193 limits assumed): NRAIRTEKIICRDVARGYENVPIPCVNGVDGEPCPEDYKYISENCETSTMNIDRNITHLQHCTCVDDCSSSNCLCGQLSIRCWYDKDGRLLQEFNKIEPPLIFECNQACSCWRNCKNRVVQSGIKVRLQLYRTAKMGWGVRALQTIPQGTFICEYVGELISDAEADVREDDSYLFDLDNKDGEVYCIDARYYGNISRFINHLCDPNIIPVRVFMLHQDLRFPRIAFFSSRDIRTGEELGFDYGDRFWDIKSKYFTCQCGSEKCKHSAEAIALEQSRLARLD
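AlphaScreen read-out: biotin-H3K9 peptide (500 nM) methylation by 20 nM enzyme with 20 uM SAM, 2 h at room temperature after 15 min compound preincubation; anti-monomethyl H3K9 antibody plus donor/acceptor beads, 10 min dark.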
HP1b binding inh: HTS for Inhibitors of HP1-beta Chromodomain Interactions with Methylated Histone Tails. Chromobox protein homolog 1 (Homo sapiens), P83916. AlphaScreen HP1-beta / biotin-H3K9me3 peptide binding. Potency, µM (top dose mostly 114 µM), without a hit: at the top dose activity change, negative = inhibition, actives largely listed as inhibitors. hit rate 0.56% among 390,000. AID 540317, 2011; note: potency is the fitted concentration of half-maximal effect; nearly all actives have a fitted effect of over 70% in size
Target sequence (P83916 whole entry, looked up): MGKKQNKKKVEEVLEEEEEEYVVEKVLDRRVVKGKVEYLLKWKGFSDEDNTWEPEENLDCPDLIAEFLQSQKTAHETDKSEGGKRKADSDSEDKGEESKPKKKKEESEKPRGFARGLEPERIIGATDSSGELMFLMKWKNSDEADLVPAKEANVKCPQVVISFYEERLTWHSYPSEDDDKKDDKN
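AlphaScreen: HP1-beta (50 nM) preformed 30 min with biotin-H3(1-18)K9me3 peptide (50 nM) in PBS pH 7.4, 0.01% Tween-20. Compound added for 30 min at RT, then streptavidin donor/nickel chelate acceptor beads (10 ug/mL) for 30 min.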
* = called active by the depositor; ? = inconclusive; . = not tested or not shown; ! = not confirmed by another sample; [ ] = another dose, or the depositor's remark. Unless noted, calls come from the whole dose curve; as a rule, active = well fitted curve in the direction sought with a large enough effect; inconclusive = small, poorly fitted or top-dose-only effect, or another doubt; inactive = no such curve, though single readings can be large; an effect the other way counts as inactive or inconclusive.

SMILES	JMJD2A Tudor inh	PLK1 PBD inh	PI5P4Ka inh	BAZ2B block	G9a inh	HP1b binding inh
O=C(O)c1ccccc1Nc1cc(Cl)c2nonc2c1[N+](=O)[O-]	-21%	7.5µM*	-12	-33%	45µM*	32%
CC(C)C[C@@H]1NC(=O)[C@H](C(C)C)NC(=O)c2cc([N+](=O)[O-])cc(I)c2OCC[C@@H](C(N)=O)NC1=O	-25%	-12%	-3	-35%	45µM*	38%
COc1cc2c(cc1NC(=O)COc1ccccc1OC)oc1ccccc12	-10%	1%	.	-6%	-8%[59 µM]	43%
O=C(CCCOc1ccc(Cl)cc1Cl)N/N=C/c1ccc(Cl)cc1	?	15µM*	21	-26%	28%[59 µM]	?
COc1ccc(OC)c(C(c2nnnn2C2CCCC2)N2CCN(c3ccccc3F)CC2)c1 (centres undefined)	-34%	-4%	5	50µM*	-5%[59 µM]	-2%
COc1ccc(C(=O)/C=C/C(=O)N(CC(=O)NC2CCCCC2)Cc2ccccc2)c(O)c1	-17%	5.3µM*	-19	?	.	33%
Brc1ccc(CSc2nccn2-c2ccccc2)cc1	56µM*	-2%	10	40µM*	45µM*	?
O=C(O)c1ccc(/C=N/NC(=O)c2cc3c(ccc4ccccc43)o2)cc1	?	?	-19	71µM*	?	31%
COc1ccc(OC)c(CCNC(=O)c2cc3c(-c4ccccc4F)nn(C)c3s2)c1	?	.	.	-37%	?	8%
CC(C)(C)Nc1cccccc1=O	-9%[11.4 µM]	-16%	6	-3%	45µM*	42%
CC(=O)c1ccc(NC(=O)CSc2nc(=O)n(Cc3ccccn3)c3c2CCC3)cc1	-3%	.	.	-6%	-3%[59 µM]	14%
CC1c2ccccc2N(NC(=O)Cc2ccccc2)C1C (centres undefined)	1%	-7%	8	30%	47%[59 µM]	16%
CC(C)N1C(=O)S/C(=C/c2ccc3c(c2)n(C)c(=O)n3C)C1=O	-22%	-2%	.	12%	6%[59 µM]	6%
COC(=O)c1cc(OC)c(OC)cc1NC(=O)c1cccc(OC)c1OC	0%	3%	-6	-15%	15%[12.7 µM]	53%
CC1CCc2cc(F)ccc2N1C(=O)c1cc2nc(-c3ccco3)cc(C(F)(F)F)n2n1 (centres undefined)	2%	-6%	-10	3%	50µM*	26%
Cc1ccc(S(=O)(=O)N2CCOCC2)cc1NC(=O)COC(=O)/C=C/c1ccc(F)cc1	-1%	4%	-2	.	.	36%
Cc1nn(C)cc1C(=O)Nc1cc(Oc2ccc(Cl)cc2)cc([N+](=O)[O-])c1	?	27µM*	.	2%	-7%[59 µM]	?
C=CC#CC1(O)CC(C)[N+](C)(C)CC1C (centres undefined)	22µM*	21µM*	-11	-8%	28µM*	?
CCOC(=O)c1[nH]c(C)c(/C(O)=C2\C(=O)C(=O)N(CCN3CCOCC3)C2c2ccco2)c1C (centres undefined)	-14%	-7%	-2	?	40µM*	20%
Cc1cc(C)c(NC(=O)Cn2c(=O)n(CCC(=O)NCc3ccc4c(c3)OCO4)c(=O)c3ccccc32)c(C)c1	3%	.	.	-3%	-7%[59 µM]	10%
COc1ccccc1CNCc1ccc(OC)c(OC)c1OC	14µM*	-2%	.	79µM*	10µM*	?
CCOc1ccc(/C=N/n2c(-c3ccccc3)n[nH]c2=S)cc1	79µM*	0%	0	-29%	0.5µM*	23%
O=C(Nc1ccc(S(=O)(=O)N2CCCC2)cc1)C1CC(=O)N(CCc2ccc(F)cc2)C1 (centres undefined)	-9%	-6%	-9	11%	6%[12.7 µM]	-12%
CN1CCN(Cc2nc(N)nc(Nc3ccc4c(c3)OCCO4)n2)CC1	?	0%	.	50µM*	-29%	14%
CS(=O)(=O)N1CCC2(CCCN(c3cccc(-c4ccccc4)c3)C2)CC1	.	.	.	.	-4%[12.7 µM]	.
N=C(N)N1CCN(Cc2ccccc2)CC1	.	.	.	0%	13%	.
CC(=O)OCC(NC(=O)C(COCc1ccccc1)NC(=O)OC(C)(C)C)C1OC(n2cc(F)c(=O)[nH]c2=O)C(OC(C)=O)C1OC(C)=O (centres undefined)	-12%	.	.	.	.	9%
